Consider 13 compounds from PubChem BioAssay.

Assay [1] is described as follows: HepG2 liver cancer cell viability effects, profiling panel, resazurin fluorescence, 24 h, PK04 Diversity Set (AID 1172). Note: test concentration not given here. As to conditions: higher = more signal. (In general: The colour change of resazurin is a common sign of viable cells or microbes.)
Assay [2] can be described thus: basal S. cerevisiae growth modulation, no modifier, primary screen, OD600, strain BY4716, 24 h, basal condition (AID 1173). Conditions: OD600, 24 h, higher = more signal, called active from +8 up or from −8 down.
Assay [3] is described as follows: MM1S myeloma cell viability, profiling panel, resazurin fluorescence, basal, 24 h, PK04 Diversity Set (AID 1174).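 Note: MM1S multiple myeloma cell line; test concentration not given here.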 As to conditions: higher = more signal, called active from +8 up or from −8 down.
Assay [4] deals with Dihydroorotate dehydrogenase (quinone), mitochondrial (Plasmodium falciparum (isolate 3D7)) (UniProt Q08210). In words: PfDHODH enzyme inhibitors, primary screen, biochemical, C-terminal His tag, absorbance 600 nm (AID 1175).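 Note: recombinant parasite enzyme with a five histidine tag at its C terminus; test concentration not given here.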 Conditions: DCIP absorbance 600 nm, higher = more signal, called active from +8 up or from −8 down.
Sequence of Dihydroorotate dehydrogenase (quinone), mitochondrial (Plasmodium falciparum (isolate 3D7)) (Q08210 whole entry, looked up): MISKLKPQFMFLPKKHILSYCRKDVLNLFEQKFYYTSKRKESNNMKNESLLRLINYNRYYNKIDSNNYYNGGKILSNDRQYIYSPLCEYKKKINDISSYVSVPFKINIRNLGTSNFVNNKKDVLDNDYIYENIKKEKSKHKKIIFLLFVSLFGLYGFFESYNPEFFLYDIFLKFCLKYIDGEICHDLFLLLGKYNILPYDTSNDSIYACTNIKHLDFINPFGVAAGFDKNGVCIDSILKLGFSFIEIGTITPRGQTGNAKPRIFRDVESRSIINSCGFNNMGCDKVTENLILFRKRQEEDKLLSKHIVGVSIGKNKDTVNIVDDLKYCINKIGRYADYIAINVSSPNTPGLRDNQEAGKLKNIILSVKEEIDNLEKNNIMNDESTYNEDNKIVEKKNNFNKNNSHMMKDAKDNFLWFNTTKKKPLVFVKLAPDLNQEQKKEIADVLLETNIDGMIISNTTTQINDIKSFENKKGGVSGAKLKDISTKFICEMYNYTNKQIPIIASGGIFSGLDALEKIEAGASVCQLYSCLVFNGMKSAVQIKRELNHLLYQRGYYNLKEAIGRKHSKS
Assay [5] can be described thus: P. aeruginosa biofilm formation inhibitors, primary screen, strain PAO1, LB-PBS medium, absorbance 600 nm (AID 1176). Note: test concentration not given here. As to conditions: P. aeruginosa PAO1 growth/biofilm, A600, 12 h; higher = more signal.
A short description of assay [6]: S. cerevisiae RM11-1a growth modifiers, primary screen, strain RM11-1a, OD600, basal, 24 h (AID 1177).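 Note: cultures grown under basal conditions with no added stressor; test concentration not given here.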 As to conditions: OD600, 24 h, higher = more signal, called active from +8 up or from −8 down.
Assay [7] in a line: E. coli acrAB mutant growth effects, primary screen, E. coli filamentation inducers, strain DRC39, OD650, 24 h (AID 1178).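 Note: growth measured as culture turbidity by optical density at 650 nm; test concentration not given here.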 As to conditions: higher = more signal, called active from +8 up or from −8 down.
Assay [8] can be described thus: E. coli acrAB mutant growth effects, primary screen, E. coli filamentation inducers, strain DRC39, OD650, 48 h (AID 1179).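 Note: screen aims at cell division blockers that make cells filament.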 As to conditions: E. coli DRC39 delta-acrAB growth, higher = more signal, called active from +8 up or from −8 down.
Assay [9] in a line: RPMI8226 myeloma cell viability, profiling panel, resazurin fluorescence, basal, 24 h, PK04 Diversity Set (AID 1180).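 Note: RPMI8826 multiple myeloma cell line at 5000 cells per well; test concentration not given here.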 As to conditions: higher = more signal.
For assay [10], the target named is E3 ubiquitin-protein ligase XIAP (Homo sapiens) (UniProt P98170). In words: XIAP binders, primary screen, biophysical, small-molecule microarray, fluorescence 635 nm (AID 1181).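 Note: score merges 667 nm emission and signal to noise over triplicate slides.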 Conditions: small-molecule microarray binding, higher = more signal.
Sequence of E3 ubiquitin-protein ligase XIAP (Homo sapiens) (P98170 whole entry, looked up): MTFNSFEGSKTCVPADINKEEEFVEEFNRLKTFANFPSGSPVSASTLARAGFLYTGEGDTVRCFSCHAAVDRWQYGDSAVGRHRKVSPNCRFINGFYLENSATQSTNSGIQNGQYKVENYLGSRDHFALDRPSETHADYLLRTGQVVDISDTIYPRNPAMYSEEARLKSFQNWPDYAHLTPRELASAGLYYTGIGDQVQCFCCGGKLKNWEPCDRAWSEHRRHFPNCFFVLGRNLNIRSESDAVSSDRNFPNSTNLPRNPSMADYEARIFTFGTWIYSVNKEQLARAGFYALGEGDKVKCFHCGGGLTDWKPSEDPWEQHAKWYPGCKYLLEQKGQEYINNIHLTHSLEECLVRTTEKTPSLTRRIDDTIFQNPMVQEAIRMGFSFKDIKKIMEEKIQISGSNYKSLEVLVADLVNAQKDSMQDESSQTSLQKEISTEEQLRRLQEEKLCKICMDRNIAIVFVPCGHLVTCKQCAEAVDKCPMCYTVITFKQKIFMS

Calls of active or inactive are those of the source. Unless noted, the rule behind the calls is not given here.

`O=c1n(-c2ccccc2)c(=O)n2n1CC[C@@H]1C(=NOCc3ccccc3)[C@H]3O[C@H]3[C@@H](O)[C@@H]12`: the z-score was -1.28 in assay [1]; -0.274 (inactive) in assay [2]; -0.503 (inactive) in [3]; -0.0485 (inactive) in [5]; -0.249 (inactive) in assay [6]; -0.792 (inactive) in assay [7]. For the same compound, the values for the z-score in assay [8] and in assay [9] were -0.604 (inactive) and -1.12, respectively. Moreover, the composite z-score in assay [4] is -3.02 (inactive); in [10] it was -0.0026.
Regarding `C=CC[C@@H]1C=C[C@H](ON=C[C@@H](C)[C@H](OCc2ccccc2)C(C)C)[C@@H](CO)O1`, the z-score was 0.0253 in assay [1]; -5.6 (inactive) in [2]; -0.865 (inactive) in assay [3]; 0.241 (inactive) in assay [5]; -0.62 (inactive) in assay [6]; -0.295 (inactive) in assay [7]. For the same compound, the z-score in assay [8] was -0.238 (inactive); in assay [9], -0.183. The composite z-score is -0.408 (inactive) in [4] and -0.138 in assay [10].
For the compound `C[C@H](ON=C1[C@H]2CCn3c(=O)n(-c4ccccc4)c(=O)n3[C@H]2[C@H](O)[C@@H]2O[C@H]12)c1cn([C@H](CO)Cc2ccccc2)nn1`, the z-score in assay [1] is -0.189; in assay [2], -0.145 (inactive); in [3] it was -0.489 (inactive); in assay [5], 0.0282 (inactive); in assay [6] it was -1.09 (inactive); in assay [7], 0.571 (inactive). The z-score is 0.223 (inactive) in assay [8] and -0.226 in assay [9]. Also, the results for the composite z-score in assay [4] and in assay [10] were -1.29 (inactive) and -0.106, respectively.
Consider `CO[C@@H]1C=CCC(=O)N2CCC[C@H]2C(=O)OC[C@@H](C)C(=O)OC[C@H]1C`, for which the z-score is 1.12 in assay [1]; -0.62 (inactive) in [2]; 0.866 (inactive) in assay [3]; 0.659 (inactive) in assay [5]; -0.841 (inactive) in [6]; 0.947 (inactive) in assay [7]. Besides, the z-score in assay [8] was 0.977 (inactive); in assay [9], 0.218. The composite z-score in assay [4] is 0.321 (inactive); in assay [10] it was 0.104.
For the compound `Cc1cc2c(nc1C)CCCCN2CC(C)ON=C[C@@H](C)[C@H](OCc1ccccc1)C(C)C` (stereo not given in full), the z-score in assay [1] is 1.48; in assay [2], -5.49 (inactive); in assay [3], 0.674 (inactive); in assay [5], 0.675 (inactive); in assay [6] it was -1.02 (inactive); in assay [7], -0.152 (inactive). The z-score is -0.4 (inactive) in assay [8] and 1.4 in assay [9]. Further, the composite z-score was -0.983 (inactive) in [4] and 0.0856 in assay [10].
Consider `CCCCC#C[C@@H]1C=C[C@H](Oc2ccc(C(=O)OC)cc2)[C@@H](COC(=O)OCC)O1`, for which the z-score was 0.257 in [1]; -4.46 (inactive) in assay [2]; -1.6 (inactive) in assay [3]; 0.472 (inactive) in assay [5]; -0.37 (inactive) in [6]; -0.301 (inactive) in assay [7]. Further, the z-score in assay [8] is -0.0901 (inactive); in assay [9], -1.08. Also, the composite z-score in assay [4] is -0.189 (inactive); in assay [10], -0.194.
In the case of `C[C@@H]1C=CCC(=O)OC[C@H]2O[C@@H](C=C[C@@H]2O)[C@H](C)C=CCC(=O)OC1`, the z-score in [1] was -0.444; in assay [2] it was -1.03 (inactive); in assay [3] it was 0.324 (inactive); in assay [5], 0.565 (inactive); in assay [6] it was -2.26 (inactive); in assay [7] it was 0.577 (inactive). Also, the z-score was 0.205 (inactive) in [8] and -0.667 in [9]. Moreover, the composite z-score in assay [4] was -0.793 (inactive); in assay [10] it was -0.0826.
In the case of `CCOC(=O)[C@H](CC(C)C)NC(=O)CCC1CC(OC(=O)NCc2cccc3ccccc23)CC2(CCCC(COC(=O)NCc3cccc(C(F)(F)F)c3)O2)O1` (stereo not given in full), the z-score in assay [1] was -0.189; in [2], -0.31 (inactive); in assay [3] it was 0.0223 (inactive); in assay [5] it was 0.687 (inactive); in [6] it was 0.388 (inactive); in assay [7], 0.939 (inactive). Further, the z-score in assay [8] is 1.08 (inactive); in assay [9], 0.639. Moreover, the composite z-score in assay [4] was -0.161 (inactive); in assay [10], -0.206.
Consider `O=C1[C@H]2[C@H]3[C@H](O)[C@H](O)CC(=NOC[C@@H](O)COCc4ccco4)[C@H]3CC[C@H]2C(=O)N1c1ccc(F)cc1F`, for which the z-score in [1] was 0.474; in assay [2] it was -1.89 (inactive); in assay [3], 0.988 (inactive); in assay [5], 1.18 (inactive); in [6] it was -3.71 (inactive); in assay [7] it was -0.311 (inactive). Moreover, the z-score in assay [8] is -1.22 (inactive); in assay [9], -0.374. Also, the values for the composite z-score in assay [4] and in assay [10] were -2.54 (inactive) and -0.446, respectively.
As to `C#CCCCON=C1C[C@@H](O)[C@@H](O)[C@@H]2[C@@H]3C(=O)N(Cc4ccccc4)C(=O)[C@@H]3CC[C@@H]12`, the z-score in [1] was 0.71; in assay [2], -0.878 (inactive); in assay [3], 0.736 (inactive); in assay [5], -0.601 (inactive); in [6] it was -0.0952 (inactive); in assay [7], 0.777 (inactive). The z-score in [8] is 1.2 (inactive); in assay [9], 0.886. Also, the composite z-score is -1.23 (inactive) in [4] and -0.267 in assay [10].
For the compound `CCOC(=O)[C@H](CC(C)C)NC(=O)CCC1CC(OC(=O)NCCc2ccc(F)cc2)CC2(CCCC(COC(=O)NCCc3ccccc3OC)O2)O1` (stereo not given in full), the z-score was -0.285 in assay [1]; -0.376 (inactive) in [2]; 0.311 (inactive) in assay [3]; 0.45 (inactive) in [5]; 0.354 (inactive) in assay [6]; 0.61 (inactive) in [7]. Also, the z-score in assay [8] is 0.376 (inactive); in [9], 0.441. The composite z-score in assay [4] was -0.991 (inactive); in assay [10], -0.0565.
Take `O=C1C[C@@H](O)[C@@H](O)[C@@H]2[C@@H]3C(=O)N(C[C@@H]4CCCO4)C(=O)[C@@H]3CC[C@H]12`: the z-score is -0.57 in [1]; -0.189 (inactive) in assay [2]; -0.0898 (inactive) in assay [3]; -0.744 (inactive) in assay [5]; 0.739 (inactive) in assay [6]; 0.343 (inactive) in assay [7]. The z-score in assay [8] was 0.17 (inactive); in assay [9] it was -0.449. The composite z-score in assay [4] was 0.602 (inactive); in assay [10], -0.28.
Consider `CCOC(=O)[C@H](Cc1ccccc1)NC(=O)CCC1CC(OC(=O)NCCc2ccc(F)cc2)CC2(CCCC(COC(=O)NCCOC)O2)O1` (stereo not given in full), for which the z-score was -0.154 in assay [1]; -0.664 (inactive) in [2]; -0.195 (inactive) in assay [3]; 0.487 (inactive) in assay [5]; 0.128 (inactive) in assay [6]; 1.21 (inactive) in [7]. In addition, the figures for the z-score in assay [8] and in assay [9] were 0.195 (inactive) and 0.673, respectively. Also, the composite z-score in [4] is -1.47 (inactive); in assay [10], -0.242.
